Measurements reported in ChEMBL document CHEMBL1961873, “Compounds: GSK PKIS; Assays: Nanosyn kinase panel” (2012).

Assays:
[1] = target: Tyrosine-protein kinase CSK (Homo sapiens) (UniProt P41240); conditions: at 1 µM;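 also: each value is an averaged inhibition reading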
[2] = target: T1, Discoidin domain-containing receptor 2 (Homo sapiens) (UniProt Q16832); conditions: at 0.1 µM
T1 sequence (whole entry): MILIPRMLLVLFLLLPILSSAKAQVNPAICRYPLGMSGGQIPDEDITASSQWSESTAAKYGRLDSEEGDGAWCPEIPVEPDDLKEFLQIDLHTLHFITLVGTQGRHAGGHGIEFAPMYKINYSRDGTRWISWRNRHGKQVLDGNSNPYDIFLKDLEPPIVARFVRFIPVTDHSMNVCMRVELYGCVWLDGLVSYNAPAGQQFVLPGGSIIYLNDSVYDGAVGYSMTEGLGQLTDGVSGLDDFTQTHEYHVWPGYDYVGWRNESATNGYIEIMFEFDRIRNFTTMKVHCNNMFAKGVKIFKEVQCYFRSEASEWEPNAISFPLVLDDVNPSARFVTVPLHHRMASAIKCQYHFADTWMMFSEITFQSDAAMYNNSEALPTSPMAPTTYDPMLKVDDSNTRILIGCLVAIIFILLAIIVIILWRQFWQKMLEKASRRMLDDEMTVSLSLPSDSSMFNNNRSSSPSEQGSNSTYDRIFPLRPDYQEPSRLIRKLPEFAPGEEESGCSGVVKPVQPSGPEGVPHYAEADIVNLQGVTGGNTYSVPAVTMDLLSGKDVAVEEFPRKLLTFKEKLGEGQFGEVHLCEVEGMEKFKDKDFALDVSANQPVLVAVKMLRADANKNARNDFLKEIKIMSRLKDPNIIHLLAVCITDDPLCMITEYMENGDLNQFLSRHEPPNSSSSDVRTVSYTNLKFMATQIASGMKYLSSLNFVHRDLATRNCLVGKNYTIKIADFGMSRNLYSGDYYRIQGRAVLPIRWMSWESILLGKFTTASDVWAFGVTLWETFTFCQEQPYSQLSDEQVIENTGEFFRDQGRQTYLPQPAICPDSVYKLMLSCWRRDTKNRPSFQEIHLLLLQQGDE

[3] = target: T1, Discoidin domain-containing receptor 2 (Homo sapiens); conditions: at 1 µM
[4] = target: Epidermal growth factor receptor (Homo sapiens) (UniProt P00533); conditions: at 0.1 µM
[5] = target: Epidermal growth factor receptor (Homo sapiens) (UniProt P00533); conditions: at 1 µM
[6] = tested on: Epidermal growth factor receptor (Homo sapiens), P00533 [L858R]; conditions: at 0.1 µM
[7] = tested on: Epidermal growth factor receptor (Homo sapiens), P00533 [L858R]; conditions: at 1 µM
[8] = tested on: Epidermal growth factor receptor (Homo sapiens), P00533 [L861Q]; conditions: at 0.1 µM
[9] = tested on: Epidermal growth factor receptor (Homo sapiens), P00533 [L861Q]; conditions: at 1 µM
[10] = tested on: Epidermal growth factor receptor (Homo sapiens), P00533 [T790M]; conditions: at 0.1 µM
[11] = tested on: Epidermal growth factor receptor (Homo sapiens), P00533 [T790M]; conditions: at 1 µM
[12] = tested on: Epidermal growth factor receptor (Homo sapiens), P00533 [L858R,T790M]; conditions: at 0.1 µM
[13] = tested on: Epidermal growth factor receptor (Homo sapiens), P00533 [L858R,T790M]; conditions: at 1 µM
[14] = target: Ephrin type-A receptor 2 (Homo sapiens) (UniProt P29317); conditions: at 0.1 µM
[15] = target: Ephrin type-A receptor 2 (Homo sapiens) (UniProt P29317); conditions: at 1 µM
[16] = target: T2, Ephrin type-A receptor 3 (Homo sapiens) (UniProt P29320); conditions: at 0.1 µM
T2 sequence (whole entry): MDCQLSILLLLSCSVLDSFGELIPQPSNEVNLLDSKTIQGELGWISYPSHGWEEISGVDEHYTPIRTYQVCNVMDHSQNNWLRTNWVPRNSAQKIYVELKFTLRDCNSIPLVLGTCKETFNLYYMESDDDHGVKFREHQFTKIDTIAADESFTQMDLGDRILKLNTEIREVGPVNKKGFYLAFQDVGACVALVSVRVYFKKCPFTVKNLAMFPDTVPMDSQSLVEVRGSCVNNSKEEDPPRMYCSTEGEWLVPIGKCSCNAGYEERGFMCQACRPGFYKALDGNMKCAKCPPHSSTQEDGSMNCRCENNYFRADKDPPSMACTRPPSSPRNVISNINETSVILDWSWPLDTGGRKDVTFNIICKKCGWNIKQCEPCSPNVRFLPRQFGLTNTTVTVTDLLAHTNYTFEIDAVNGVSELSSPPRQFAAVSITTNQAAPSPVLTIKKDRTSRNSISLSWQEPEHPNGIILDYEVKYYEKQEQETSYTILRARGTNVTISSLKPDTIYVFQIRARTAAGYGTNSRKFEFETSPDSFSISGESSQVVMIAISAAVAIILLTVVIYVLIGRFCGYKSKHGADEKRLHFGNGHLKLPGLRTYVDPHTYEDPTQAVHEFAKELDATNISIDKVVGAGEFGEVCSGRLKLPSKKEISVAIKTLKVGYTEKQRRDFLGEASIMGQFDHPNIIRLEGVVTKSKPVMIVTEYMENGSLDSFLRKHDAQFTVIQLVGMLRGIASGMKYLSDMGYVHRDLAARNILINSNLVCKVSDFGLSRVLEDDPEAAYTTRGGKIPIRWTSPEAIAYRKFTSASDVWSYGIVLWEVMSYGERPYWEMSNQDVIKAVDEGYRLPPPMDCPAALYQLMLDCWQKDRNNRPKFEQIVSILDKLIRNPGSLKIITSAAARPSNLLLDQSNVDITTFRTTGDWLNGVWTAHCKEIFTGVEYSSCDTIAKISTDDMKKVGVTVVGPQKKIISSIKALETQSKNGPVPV

[17] = target: T2, Ephrin type-A receptor 3 (Homo sapiens); conditions: at 1 µM
[18] = target: Ephrin type-A receptor 4 (Homo sapiens) (UniProt P54764); conditions: at 0.1 µM
[19] = target: Ephrin type-A receptor 4 (Homo sapiens) (UniProt P54764); conditions: at 1 µM
[20] = target: T3, Ephrin type-B receptor 2 (Homo sapiens) (UniProt P29323); conditions: at 0.1 µM;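 also: reported as mean inhibition of EPHB2, from the GSK PKIS dataset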
T3 sequence (whole entry): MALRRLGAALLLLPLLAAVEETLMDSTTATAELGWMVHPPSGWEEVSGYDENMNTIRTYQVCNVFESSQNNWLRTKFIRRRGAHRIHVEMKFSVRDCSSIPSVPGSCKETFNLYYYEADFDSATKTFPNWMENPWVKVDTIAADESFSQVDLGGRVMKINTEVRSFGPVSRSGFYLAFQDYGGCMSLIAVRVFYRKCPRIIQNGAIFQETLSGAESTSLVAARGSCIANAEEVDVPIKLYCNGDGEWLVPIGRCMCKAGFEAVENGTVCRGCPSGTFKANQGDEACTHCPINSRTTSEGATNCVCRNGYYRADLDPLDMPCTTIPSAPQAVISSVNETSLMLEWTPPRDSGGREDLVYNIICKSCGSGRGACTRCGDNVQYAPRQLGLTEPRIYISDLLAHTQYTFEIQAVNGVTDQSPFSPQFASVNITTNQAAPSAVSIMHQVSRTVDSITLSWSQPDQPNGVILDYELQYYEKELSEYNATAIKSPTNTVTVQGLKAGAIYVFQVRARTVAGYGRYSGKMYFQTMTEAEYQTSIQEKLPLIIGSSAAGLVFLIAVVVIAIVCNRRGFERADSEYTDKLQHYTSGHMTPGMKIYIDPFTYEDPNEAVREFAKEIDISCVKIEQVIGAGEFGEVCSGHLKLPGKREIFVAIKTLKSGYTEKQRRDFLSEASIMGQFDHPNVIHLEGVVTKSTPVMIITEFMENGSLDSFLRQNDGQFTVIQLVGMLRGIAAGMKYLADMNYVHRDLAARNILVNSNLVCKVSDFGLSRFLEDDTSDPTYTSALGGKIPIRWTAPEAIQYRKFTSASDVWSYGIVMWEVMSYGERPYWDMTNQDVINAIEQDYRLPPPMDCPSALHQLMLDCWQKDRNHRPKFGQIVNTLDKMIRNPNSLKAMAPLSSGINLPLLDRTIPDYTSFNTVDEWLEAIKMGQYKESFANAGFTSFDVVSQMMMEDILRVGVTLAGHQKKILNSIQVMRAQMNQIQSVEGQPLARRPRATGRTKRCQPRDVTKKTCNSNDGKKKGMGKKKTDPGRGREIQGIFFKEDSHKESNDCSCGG

Chain of Tyrosine-protein kinase CSK (Homo sapiens) (P41240 2-450 limits assumed): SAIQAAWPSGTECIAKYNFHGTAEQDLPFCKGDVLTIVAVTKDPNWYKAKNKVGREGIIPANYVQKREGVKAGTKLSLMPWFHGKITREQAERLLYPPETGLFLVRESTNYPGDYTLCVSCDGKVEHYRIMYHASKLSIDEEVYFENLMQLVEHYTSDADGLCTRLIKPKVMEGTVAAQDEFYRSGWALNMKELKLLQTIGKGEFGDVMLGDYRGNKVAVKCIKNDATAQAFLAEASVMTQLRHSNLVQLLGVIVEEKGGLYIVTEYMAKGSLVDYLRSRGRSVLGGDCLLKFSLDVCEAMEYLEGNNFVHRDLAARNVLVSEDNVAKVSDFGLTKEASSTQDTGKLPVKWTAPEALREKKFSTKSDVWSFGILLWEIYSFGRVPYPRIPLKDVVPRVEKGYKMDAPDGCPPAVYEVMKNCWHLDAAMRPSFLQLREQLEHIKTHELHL
Chain of Epidermal growth factor receptor (Homo sapiens) (P00533 whole entry): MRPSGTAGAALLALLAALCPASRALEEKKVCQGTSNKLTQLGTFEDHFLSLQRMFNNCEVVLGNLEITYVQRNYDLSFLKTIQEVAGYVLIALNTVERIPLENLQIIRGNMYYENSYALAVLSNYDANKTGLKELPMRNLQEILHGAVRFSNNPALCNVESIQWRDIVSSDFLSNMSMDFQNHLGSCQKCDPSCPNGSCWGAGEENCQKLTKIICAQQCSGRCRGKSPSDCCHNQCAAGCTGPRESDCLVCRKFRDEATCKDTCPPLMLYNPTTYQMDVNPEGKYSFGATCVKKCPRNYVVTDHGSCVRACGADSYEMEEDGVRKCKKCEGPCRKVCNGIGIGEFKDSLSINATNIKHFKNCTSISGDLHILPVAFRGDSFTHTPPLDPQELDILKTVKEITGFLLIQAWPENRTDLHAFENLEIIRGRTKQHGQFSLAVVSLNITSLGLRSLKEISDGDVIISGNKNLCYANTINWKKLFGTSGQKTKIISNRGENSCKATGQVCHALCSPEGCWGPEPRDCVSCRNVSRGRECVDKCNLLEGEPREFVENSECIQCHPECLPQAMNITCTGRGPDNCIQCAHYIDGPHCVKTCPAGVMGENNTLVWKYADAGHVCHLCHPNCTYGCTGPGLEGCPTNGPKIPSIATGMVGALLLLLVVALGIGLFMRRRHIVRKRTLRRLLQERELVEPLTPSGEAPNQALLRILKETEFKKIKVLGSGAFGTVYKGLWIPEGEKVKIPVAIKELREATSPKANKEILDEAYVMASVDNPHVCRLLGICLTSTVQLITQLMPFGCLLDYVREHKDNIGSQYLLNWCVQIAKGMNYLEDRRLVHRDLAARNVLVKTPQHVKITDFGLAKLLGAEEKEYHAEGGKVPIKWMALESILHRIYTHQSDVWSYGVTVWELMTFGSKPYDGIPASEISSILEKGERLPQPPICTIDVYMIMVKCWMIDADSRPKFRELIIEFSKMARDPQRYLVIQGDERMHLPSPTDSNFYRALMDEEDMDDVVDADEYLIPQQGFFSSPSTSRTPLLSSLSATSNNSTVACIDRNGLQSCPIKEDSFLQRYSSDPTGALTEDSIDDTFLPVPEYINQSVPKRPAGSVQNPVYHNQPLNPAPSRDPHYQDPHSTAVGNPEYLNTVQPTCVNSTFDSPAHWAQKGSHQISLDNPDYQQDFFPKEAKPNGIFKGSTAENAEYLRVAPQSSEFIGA
Chain of Epidermal growth factor receptor (Homo sapiens), P00533 [L858R,T790M] (P00533 whole entry T790M/L858R, looked up): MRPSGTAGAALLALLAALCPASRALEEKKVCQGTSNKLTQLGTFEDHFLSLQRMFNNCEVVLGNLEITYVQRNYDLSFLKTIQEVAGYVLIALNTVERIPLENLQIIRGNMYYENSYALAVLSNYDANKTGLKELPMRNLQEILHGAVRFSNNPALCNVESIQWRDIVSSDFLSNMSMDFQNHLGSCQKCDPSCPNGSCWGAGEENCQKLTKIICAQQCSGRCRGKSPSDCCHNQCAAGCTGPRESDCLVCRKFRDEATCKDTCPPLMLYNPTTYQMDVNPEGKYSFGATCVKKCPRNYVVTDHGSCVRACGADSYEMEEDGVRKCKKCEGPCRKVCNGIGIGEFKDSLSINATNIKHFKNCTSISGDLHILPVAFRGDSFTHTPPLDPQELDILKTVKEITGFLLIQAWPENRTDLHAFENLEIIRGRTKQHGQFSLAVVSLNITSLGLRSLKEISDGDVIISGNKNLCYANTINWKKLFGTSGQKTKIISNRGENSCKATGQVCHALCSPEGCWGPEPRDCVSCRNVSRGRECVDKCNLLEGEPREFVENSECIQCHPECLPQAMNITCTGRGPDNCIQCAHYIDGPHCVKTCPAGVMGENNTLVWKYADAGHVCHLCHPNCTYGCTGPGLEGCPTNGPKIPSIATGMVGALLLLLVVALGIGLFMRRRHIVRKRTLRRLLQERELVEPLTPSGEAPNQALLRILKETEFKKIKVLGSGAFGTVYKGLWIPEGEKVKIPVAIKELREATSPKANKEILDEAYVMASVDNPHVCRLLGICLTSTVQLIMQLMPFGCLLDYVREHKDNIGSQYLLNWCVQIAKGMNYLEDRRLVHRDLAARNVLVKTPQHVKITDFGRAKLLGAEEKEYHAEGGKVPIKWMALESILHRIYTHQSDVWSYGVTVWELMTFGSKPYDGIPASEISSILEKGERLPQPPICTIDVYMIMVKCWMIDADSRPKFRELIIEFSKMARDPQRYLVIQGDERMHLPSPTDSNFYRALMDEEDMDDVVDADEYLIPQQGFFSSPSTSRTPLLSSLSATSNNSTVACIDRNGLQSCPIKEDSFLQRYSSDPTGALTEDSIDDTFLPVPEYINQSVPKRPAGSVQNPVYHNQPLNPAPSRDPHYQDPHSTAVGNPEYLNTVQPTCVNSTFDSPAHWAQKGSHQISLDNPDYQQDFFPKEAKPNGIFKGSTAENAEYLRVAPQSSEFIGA
Chain of Ephrin type-A receptor 2 (Homo sapiens) (P29317 whole entry): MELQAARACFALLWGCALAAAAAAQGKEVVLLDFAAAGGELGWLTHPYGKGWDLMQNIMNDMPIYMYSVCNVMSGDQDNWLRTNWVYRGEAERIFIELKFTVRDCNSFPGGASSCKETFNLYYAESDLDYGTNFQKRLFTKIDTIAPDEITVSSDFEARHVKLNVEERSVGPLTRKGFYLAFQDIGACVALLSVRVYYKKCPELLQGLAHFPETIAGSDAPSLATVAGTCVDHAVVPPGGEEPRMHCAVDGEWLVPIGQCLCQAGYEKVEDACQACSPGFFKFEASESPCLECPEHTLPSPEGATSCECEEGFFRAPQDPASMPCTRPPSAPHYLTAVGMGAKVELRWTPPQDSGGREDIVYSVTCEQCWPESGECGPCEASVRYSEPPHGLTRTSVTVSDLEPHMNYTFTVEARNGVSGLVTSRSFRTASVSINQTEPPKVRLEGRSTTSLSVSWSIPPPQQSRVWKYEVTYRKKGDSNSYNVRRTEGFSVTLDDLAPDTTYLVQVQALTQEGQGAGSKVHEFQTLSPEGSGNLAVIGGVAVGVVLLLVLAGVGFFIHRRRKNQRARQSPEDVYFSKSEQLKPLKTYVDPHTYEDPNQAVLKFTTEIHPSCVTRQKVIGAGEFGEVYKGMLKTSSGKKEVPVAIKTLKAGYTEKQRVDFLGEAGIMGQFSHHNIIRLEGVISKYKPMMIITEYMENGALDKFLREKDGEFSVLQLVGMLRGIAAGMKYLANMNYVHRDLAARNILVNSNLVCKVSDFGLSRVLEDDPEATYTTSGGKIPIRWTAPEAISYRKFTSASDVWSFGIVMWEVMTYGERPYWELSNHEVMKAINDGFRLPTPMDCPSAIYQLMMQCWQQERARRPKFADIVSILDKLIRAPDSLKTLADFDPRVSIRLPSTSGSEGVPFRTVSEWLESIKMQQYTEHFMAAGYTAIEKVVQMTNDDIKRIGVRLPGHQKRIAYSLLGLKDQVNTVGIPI
Chain of Epidermal growth factor receptor (Homo sapiens), P00533 [L861Q] (P00533 whole entry L861Q): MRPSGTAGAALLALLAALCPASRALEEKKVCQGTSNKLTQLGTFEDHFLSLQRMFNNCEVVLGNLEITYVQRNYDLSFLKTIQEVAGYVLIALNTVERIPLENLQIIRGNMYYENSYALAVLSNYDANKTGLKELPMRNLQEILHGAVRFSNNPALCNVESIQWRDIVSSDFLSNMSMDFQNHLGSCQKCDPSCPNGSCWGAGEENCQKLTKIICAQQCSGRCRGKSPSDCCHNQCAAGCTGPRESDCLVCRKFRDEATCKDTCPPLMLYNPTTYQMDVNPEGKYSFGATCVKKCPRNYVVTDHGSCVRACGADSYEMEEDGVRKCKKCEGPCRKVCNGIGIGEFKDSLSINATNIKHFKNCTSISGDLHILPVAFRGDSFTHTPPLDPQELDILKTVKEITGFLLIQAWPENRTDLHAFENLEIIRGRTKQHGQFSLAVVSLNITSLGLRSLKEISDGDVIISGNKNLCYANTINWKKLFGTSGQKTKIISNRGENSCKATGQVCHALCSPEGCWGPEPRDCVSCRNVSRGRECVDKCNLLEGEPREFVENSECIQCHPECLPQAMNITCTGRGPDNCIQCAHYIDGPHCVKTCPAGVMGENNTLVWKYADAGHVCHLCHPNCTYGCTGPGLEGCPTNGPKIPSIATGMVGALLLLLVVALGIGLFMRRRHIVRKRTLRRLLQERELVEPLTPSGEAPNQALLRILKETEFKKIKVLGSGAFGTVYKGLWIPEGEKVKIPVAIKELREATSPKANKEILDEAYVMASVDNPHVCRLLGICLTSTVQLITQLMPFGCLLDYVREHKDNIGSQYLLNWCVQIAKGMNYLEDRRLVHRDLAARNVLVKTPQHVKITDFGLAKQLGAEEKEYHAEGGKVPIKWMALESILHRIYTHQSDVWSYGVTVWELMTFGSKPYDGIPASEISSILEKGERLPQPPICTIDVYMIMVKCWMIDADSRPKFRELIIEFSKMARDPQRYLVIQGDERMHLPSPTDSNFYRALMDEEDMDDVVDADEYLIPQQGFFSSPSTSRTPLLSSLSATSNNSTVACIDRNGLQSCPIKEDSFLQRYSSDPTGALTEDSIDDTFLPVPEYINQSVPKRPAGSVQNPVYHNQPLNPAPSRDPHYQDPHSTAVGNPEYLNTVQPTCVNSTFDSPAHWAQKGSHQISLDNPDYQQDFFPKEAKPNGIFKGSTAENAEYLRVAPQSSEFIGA

CCn1c(-c2nonc2N)nc2c(C#CC(C)(C)O)nc(OC[C@H](N)c3ccccc3)cc21
inhibition [1]: 2.13%
inhibition [2]: 1.12%
inhibition [3]: 1.65%
inhibition [4]: 2.01%
inhibition [5]: 13.4%
inhibition [6]: 1.93%
inhibition [7]: 1.86%
inhibition [8]: -0.13%
inhibition [9]: 2.36%
inhibition [10]: 1.22%
inhibition [11]: 4.71%
inhibition [12]: 0.92%
inhibition [13]: 2.55%
inhibition [14]: 0.4%
inhibition [15]: -0.31%
inhibition [16]: 2.11%
inhibition [17]: 1.87%
inhibition [18]: 5.06%
inhibition [19]: 4.87%
inhibition [20]: 0.04%

NC(=O)c1sc(-n2cnc3ccc(C(F)(F)F)cc32)cc1OCc1ccccc1Br
inhibition [1]: 4.85%
inhibition [2]: 1.6%
inhibition [3]: 0.21%
inhibition [4]: 0%
inhibition [5]: -1.55%
inhibition [6]: 1.72%
inhibition [7]: 4.51%
inhibition [8]: 4.73%
inhibition [9]: 1.73%
inhibition [10]: 2.11%
inhibition [11]: 4.07%
inhibition [12]: -0.44%
inhibition [13]: 3.88%
inhibition [14]: -2.06%
inhibition [15]: -1.67%
inhibition [16]: 2.19%
inhibition [17]: 5.58%
inhibition [18]: 10.1%
inhibition [19]: 8.59%
inhibition [20]: 5.67%

CCc1nn2ncccc2c1-c1ccnc(NC2CC2)n1
inhibition [1]: 1.97%
inhibition [2]: 1.02%
inhibition [3]: 1.6%
inhibition [4]: 2.78%
inhibition [5]: 4.33%
inhibition [6]: 1.84%
inhibition [7]: 0.95%
inhibition [8]: 1.81%
inhibition [9]: 2.47%
inhibition [10]: 1.44%
inhibition [11]: 1.56%
inhibition [12]: -2.33%
inhibition [13]: 0.76%
inhibition [14]: 0.52%
inhibition [15]: 0.58%
inhibition [16]: 2.4%
inhibition [17]: 3.87%
inhibition [18]: 4.8%
inhibition [19]: 8.02%
inhibition [20]: -1.23%

Cc1ccc(O)cc1Nc1ccnc2cc(-c3ccccn3)ccc12
inhibition [1]: 57.1%
inhibition [2]: 20.3%
inhibition [3]: 74%
inhibition [4]: 57.7%
inhibition [5]: 91.9%
inhibition [6]: 88.8%
inhibition [7]: 97.8%
inhibition [8]: 59.8%
inhibition [9]: 91.9%
inhibition [10]: 5.49%
inhibition [11]: 15.3%
inhibition [12]: 3.59%
inhibition [13]: 30.4%
inhibition [14]: 34.4%
inhibition [15]: 80.2%
inhibition [16]: 79.3%
inhibition [17]: 87.5%
inhibition [18]: 91.2%
inhibition [19]: 90.9%
inhibition [20]: 90.5%

Nc1nc(-c2cccc(Cl)c2)c(-c2ccc3ncccc3n2)s1
inhibition [1]: 6.75%
inhibition [2]: -0.28%
inhibition [3]: -6.1%
inhibition [4]: 0.13%
inhibition [5]: 6.93%
inhibition [6]: 0.4%
inhibition [7]: 15.8%
inhibition [8]: 3.07%
inhibition [9]: 10.1%
inhibition [10]: 3.5%
inhibition [11]: 6.65%
inhibition [12]: 5%
inhibition [13]: 7.85%
inhibition [14]: 0.6%
inhibition [15]: 0.92%
inhibition [16]: 4.59%
inhibition [17]: 4.27%
inhibition [18]: 11%
inhibition [19]: 14.8%
inhibition [20]: 6.05%

NS(=O)(=O)c1ccc(Nc2ncc(-c3ccccc3)o2)cc1
inhibition [1]: 5.89%
inhibition [2]: 1.76%
inhibition [3]: 4.71%
inhibition [4]: 1.02%
inhibition [5]: 1.18%
inhibition [6]: 2.83%
inhibition [7]: 6.04%
inhibition [8]: 2.61%
inhibition [9]: 2.73%
inhibition [10]: 0.68%
inhibition [11]: 0.87%
inhibition [12]: 2.14%
inhibition [13]: 0.87%
inhibition [14]: 2.66%
inhibition [15]: 3.5%
inhibition [16]: 2.94%
inhibition [17]: 4.57%
inhibition [18]: 7.23%
inhibition [19]: 12%
inhibition [20]: 5.54%

CNC(=O)c1cc(-c2ccc(F)cc2)cc(-c2ccc(S(=O)(=O)N3CCCC3)cc2)c1N
inhibition [1]: 2.28%
inhibition [2]: 1.09%
inhibition [3]: 1.38%
inhibition [4]: 5.94%
inhibition [5]: 6.92%
inhibition [6]: 0.45%
inhibition [7]: 5.35%
inhibition [8]: 2.56%
inhibition [9]: 4.86%
inhibition [10]: 0.67%
inhibition [11]: 0.62%
inhibition [12]: -0.37%
inhibition [13]: 2.95%
inhibition [14]: -2.99%
inhibition [15]: -1.92%
inhibition [16]: 2.55%
inhibition [17]: 2.23%
inhibition [18]: 5.15%
inhibition [19]: 6.55%
inhibition [20]: 2.73%
